Test results published in PubChem BioAssay (NCATS).
Results filed as inconclusive are left out. Activity calls are given as the source filed them. Calls come from the whole dose curve; as a rule, active = well fitted inhibition curve with a large enough effect; inconclusive = small, poorly fitted or top-dose-only effect; inactive = no such curve, though single readings can be large or run the other way.

test system: Zika virus NS2B-NS3 protease (linked construct); assay: Primary screen NINDS Rhodamine qHTS for Zika virus inhibitors (AID 1347160); conditions: purified NS2B-NS3 protease, Rhodamine110 substrate fluorescence; series mostly up to 57.1 µM; note: nearly all actives have a fitted effect of over 55% in size
Procedure, shortened: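 Purified NS2B-NS3 protease with the NS2B hydrophilic domain joined by a flexible linker (25 nM) in 10 mM Tris-HCl pH 8.0, 0.01% Tween 20, preincubated 15 min at RT with compound; Rhodamine110 peptide substrate 1.5 µM; fluorescence change over 15 min; 4-parameter Hill fit.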

| Compound | outcome |
| --- | --- |
| CCCCS(=O)(=O)N[C@@H](Cc1ccc(OCCCCC2CCNCC2)cc1)C(=O)O | inactive |
| COc1cccc(OC)c1C(=O)N[C@@H]1C(=O)N2[C@@H]1SC(C)(C)[C@@H]2C(=O)O | inactive |
| COC(=O)CCc1ccc(OCC(O)CNC(C)C)cc1 (stereo unspecified) | inactive |
| CC(=O)O[C@]1(C(C)=O)CC[C@H]2[C@@H]3C[C@H](C)C4=CC(=O)CC[C@]4(C)[C@H]3CC[C@@]21C | inactive |
| CN1C(CCl)Nc2cc(Cl)c(S(N)(=O)=O)cc2S1(=O)=O (stereo unspecified) | inactive |
| CN1CCC[C@@H]1c1cccnc1 | inactive |
| Cc1nc2n(c(=O)c1CCN1CCC(c3noc4cc(F)ccc34)CC1)CCC[C@H]2O | inactive |
| CC(CCc1ccccc1)NCC(O)c1ccc(O)c(C(N)=O)c1 (stereo unspecified) | inactive |
| COc1ccc(CN2CCN(C(c3ccc(F)cc3)c3ccc(F)cc3)CC2)c(OC)c1OC | inactive |
| Nc1ccn([C@@H]2O[C@H](CO)[C@@H](O)C2(F)F)c(=O)n1 | inactive |
| Cc1ccc(C(=O)C(C)CN2CCCCC2)cc1 (stereo unspecified) | inactive |
| CN1[C@@H]2CC[C@H]1CC(OC(=O)c1c[nH]c3ccccc13)C2 (stereo partly specified) | inactive |
| NC(=NCCCCCCN=C(N)/N=C(\N)Nc1ccc(Cl)cc1)/N=C(\N)Nc1ccc(Cl)cc1 | inactive |
| CC(C)(C)NC(=O)[C@@H]1CN(Cc2cccnc2)CCN1C[C@@H](O)C[C@@H](Cc1ccccc1)C(=O)N[C@H]1c2ccccc2C[C@H]1O | inactive |
| CN1CCN(C(c2ccccc2)c2ccccc2)CC1 | inactive |
| O=c1[nH]c(=O)n([C@H]2CCCO2)cc1F | inactive |
